The nature of experiment [1]: AP1 Signaling Pathway (AID 357; active = well fitted curve in either direction with a large enough effect, not every such curve was filed as active;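 note: ME-180 reporter cells stimulated with EGF at its EC50 level; % is set by controls: 0 for no effect and ±100 for the full control effect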). To be noted: ME-180 AP-1-bla reporter, EGF-induced, beta-lactamase ratio, 5 h; at 7.69 µM (top of the series) unless noted. The procedure, abridged:
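First, ME-180 AP-1-bla cells were cultured overnight at 37 °C in low-serum Opti-MEM. Next, titrated compounds with EC50 EGF were incubated 5 hours. Finally, CCF4 was added for 2.5 hours and the 460/530 nm ratio recorded.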

In experiment [2] the target is Cytochrome P450 1A2 (Homo sapiens) (UniProt P05177). Description: p450-cyp1a2 (AID 410; calls by dose curve;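 note: -100% = full effect of reference inhibitor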). The gist of the method:
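Inhibition was calculated relative to 57 uM furafylline (full inhibition). The reaction used human CYP1A2 at 20nM with Luciferin-ME at its Km, 100uM, driven by an NADPH-regenerating system for 60 min at room temperature.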

Experiment [3] can be described thus: NFAT Signaling Pathway (AID 444; active = well fitted curve in either direction with a large enough effect, not every such curve was filed as active;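 note: carbachol stimulus at about its EC50 of 1 µM final; % is set by controls: 0 for no effect and ±100 for the full control effect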). To be noted: Jurkat NFAT-bla M1, carbachol, beta-lactamase ratio, 5 h; at 7.69 µM (top of the series) unless noted. The procedure, abridged:
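Jurkat cells with NFAT-driven β-lactamase reporter and co-expressed M1 receptor, stimulated with carbachol (final 1 uM, ~EC50), compound titration, 5 h at 37 °C. CCF4 loaded 1 h at RT; 460/530 nm ratio gave %activity and AC50.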

Experiment [4] can be described thus: Stat Signaling Pathway (AID 446; active = well fitted curve in either direction with a large enough effect, not every such curve was filed as active;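 note: ME-180 cervical cancer cells given 40 pM IL-6 alongside compound; SIE-controlled beta-lactamase reporter measured as 460/530 nm FRET emission ratio; % is set by controls: 0 for no effect and ±100 for the full control effect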). Particulars: ME-180 SIE beta-lactamase reporter, IL-6 stimulated, 5 h; at 7.69 µM (top of the series) unless noted. The procedure, abridged: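 Reporter line: ME-180 cervical carcinoma, SIE-beta-lactamase. Treatment: compound with 40 pM IL-6, 5 hrs, 37 C, in low-serum OPTI-MEM with 10 mM HEPES pH 7.3. Detection: 460/530 nm fluorescence.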

The target of experiment [5] is Glucocorticoid receptor (Homo sapiens) (UniProt P04150). Description: GR-GFP Redistribution (AID 450;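 active = compounds whose dose series gives a full or clear partial fitted curve of increased nuclear translocation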; note: potency is the fitted concentration of half-maximal effect). Particulars: U2OS GR-GFP nuclear translocation, laser cytometry, 2 h.
Glucocorticoid receptor (Homo sapiens), sequence (P04150 whole entry, looked up): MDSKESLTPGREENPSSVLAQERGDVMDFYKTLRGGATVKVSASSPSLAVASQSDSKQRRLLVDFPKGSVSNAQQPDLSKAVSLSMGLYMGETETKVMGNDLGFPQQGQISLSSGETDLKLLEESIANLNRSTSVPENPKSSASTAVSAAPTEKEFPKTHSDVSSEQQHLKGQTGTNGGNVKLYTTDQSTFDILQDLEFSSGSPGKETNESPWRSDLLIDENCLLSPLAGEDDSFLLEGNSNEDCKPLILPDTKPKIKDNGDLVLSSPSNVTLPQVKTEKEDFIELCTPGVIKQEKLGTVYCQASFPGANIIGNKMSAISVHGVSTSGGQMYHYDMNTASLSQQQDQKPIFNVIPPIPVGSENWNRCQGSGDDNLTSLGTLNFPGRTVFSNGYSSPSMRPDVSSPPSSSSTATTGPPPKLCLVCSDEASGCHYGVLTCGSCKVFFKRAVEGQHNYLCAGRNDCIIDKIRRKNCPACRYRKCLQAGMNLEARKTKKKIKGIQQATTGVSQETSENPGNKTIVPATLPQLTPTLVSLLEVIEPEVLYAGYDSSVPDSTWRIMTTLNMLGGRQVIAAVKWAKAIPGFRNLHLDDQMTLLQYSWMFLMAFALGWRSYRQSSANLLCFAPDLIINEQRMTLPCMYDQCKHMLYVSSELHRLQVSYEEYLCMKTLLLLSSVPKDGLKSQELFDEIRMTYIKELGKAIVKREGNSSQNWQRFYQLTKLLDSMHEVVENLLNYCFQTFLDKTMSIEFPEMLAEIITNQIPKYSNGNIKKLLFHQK
Experiment [6] has the same target. Description: GR-EFC Redistribution (AID 451; calls by dose curve; note: potency is the fitted concentration of half-maximal effect). Particulars: CHO-K1 GR-EFC translocation, beta-gal luminescence, 2 h. The gist of the method:
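CHO-K1 cells expressing nuclear EA and GR-ED fragments of b-gal; compounds titrated up to 46 uM final, 2 h at 37 C. GR nuclear translocation read as complemented b-gal luminescence after 1 h RT detection.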

Experiment [7] addresses Mitogen-activated protein kinase 10 (Mus musculus) (UniProt Q61831). Description: JNK3 AlphaScreen Assay (AID 530; active = well fitted curve in either direction with a large enough effect, not every such curve was filed as active;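 note: kinase came from lysate of stimulated human HepG2 cells; signal reports phosphorylation of biotinylated GST-cJun 1-79 at Ser73 with 10 µM ATP; % is set by controls: 0 for no effect and ±100 for the full control effect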). The procedure, abridged: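 qHTS format: compounds tested as titrations against IL-1beta/TNF-alpha-activated HepG2 lysate JNK3 with biotin-GST-cJun substrate and 10 uM ATP at room temperature. Loss of anti-phospho-cJun AlphaScreen signal indicates inhibition.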
(In Alpha technology, singlet oxygen from a donor bead excites a nearby acceptor bead.)

Experiment [8] concerns the target 3',5'-cyclic-AMP phosphodiesterase 4B (Homo sapiens) (UniProt Q07343). Description: qHTS Assay for Inhibitors of PDE-IV (AID 607; active = well fitted activation curve with a large enough effect in the main read-out, with a control signal flat, not every such curve was filed as active; note: % of control where 0% means no effect). The procedure, abridged:
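Cell-based read-out of cAMP via a modified cyclic nucleotide-gated channel and membrane potential dye (535/590 nm) in HEK293 cells expressing PDE4 endogenously. Compounds tested up to 22.9 uM final; 100 uM RO 20-1724 reference.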
On the technique in general: Quantitative high-throughput screening tests each substance at several concentrations.

Experiment [9] addresses Guanine nucleotide-binding protein G(i) subunit alpha-1 (Homo sapiens) (UniProt P63096). Description: qHTS Assay for Inhibitors of RGS12 GoLoco Motif Activity (Green Fluorophore) (AID 879).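 Note: 0% = labeled peptide with Gαi1 and full inhibition = labeled peptide alone without protein; negative values mean loss of peptide binding seen as reduced polarization.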 The procedure, abridged:
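Fluorescence polarization assay: 50 nM Gαi1 with 10 nM FITC-labeled RGS12 GoLoco peptide in 10 mM Tris pH 7.5, 150 mM NaCl, 0.1 mM GDP, 0.05% NP40, 10 min at room temperature with compound.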

Experiment [10] has as its target Cytochrome P450 3A4 (Homo sapiens) (UniProt P08684). Description: qHTS Assay for Activators of Cytochrome P450 3A4 (AID 885). Note: nearly all actives have a fitted effect of over 65% in size. The gist of the method:
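Signal was normalized against complete inhibition by 57 uM ketoconazole. The reaction used 20nM CYP3A4 with 25uM Luciferin-PPXE, 10-min compound preincubation and a 60-min NADPH-supported step at RT.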

Experiment [11] can be described thus: qHTS Assay for Identification of Small Molecule Agonists for Thrombopoietin (TPO) Signaling Pathway (AID 917). Note: % is set by controls: 0 for no effect and ±100 for the full control effect. The gist of the method: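 We measured Glycoprotein IIb promoter–luciferase output in IL-3-starved Ba/F3 murine cells expressing the human TPO receptor after 24 hrs at 37 C with compounds and 26 pM TPO.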
In experiment [12] the target is Muscarinic acetylcholine receptor M1 (Rattus norvegicus) (UniProt P08482). Description: qHTS Assay for Antagonists of Acetylcholine Muscarinic M1 Receptor: Measurement of IP-One Response (AID 944). Note: nearly all actives have a fitted effect of over 75% in size. The gist of the method: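 Steps: plate transfected CHO-M1 cells overnight; add test compound, 10 min; add carbachol (200 nM, EC80) in stimulation buffer with LiCl; incubate 30 min; add labelled IP1 tracer and anti-IP1 antibody in lysis buffer; read HTRF after 10 min.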
Muscarinic acetylcholine receptor M1 (Rattus norvegicus), sequence (P08482 whole entry, looked up): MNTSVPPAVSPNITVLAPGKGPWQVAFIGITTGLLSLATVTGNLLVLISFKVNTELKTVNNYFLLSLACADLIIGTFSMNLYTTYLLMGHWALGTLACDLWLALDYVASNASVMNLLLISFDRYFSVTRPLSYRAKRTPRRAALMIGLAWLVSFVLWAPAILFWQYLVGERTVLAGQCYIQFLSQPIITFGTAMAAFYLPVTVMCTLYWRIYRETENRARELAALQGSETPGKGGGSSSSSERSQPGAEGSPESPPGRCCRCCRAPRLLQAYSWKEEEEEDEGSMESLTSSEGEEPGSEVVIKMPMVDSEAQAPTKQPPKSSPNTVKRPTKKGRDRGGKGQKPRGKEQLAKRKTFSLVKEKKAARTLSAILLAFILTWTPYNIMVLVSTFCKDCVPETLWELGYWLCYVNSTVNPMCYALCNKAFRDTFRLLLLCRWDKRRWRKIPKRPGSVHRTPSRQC

Experiment [13] addresses Pyruvate kinase (Leishmania mexicana) (UniProt Q27686). Description: qHTS Validation Assay for Inhibitors of Leishmania Mexicana Pyruvate Kinase (AID 945).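 Note: 0% = DMSO only neutral control wells.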 The procedure, abridged:
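Mutant LmPYK (E451W), 0.2 nM, plus 0.5 mM PEP and 0.1 mM ADP in 50 mM imidazole pH 7.2 containing 0.01% Tween 20 and 0.05% BSA. Incubated 1 h at room temperature; luminescence via PKLight, normalized to DMSO.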

Experiment [14] concerns the target Pyruvate kinase PKM (Homo sapiens) (UniProt P14618). Description: qHTS Assay for Activators of Human Muscle Pyruvate Kinase (AID 954; active = well fitted curve in the direction sought with a large enough effect, not every such curve was filed as active;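 note: 0% = uninhibited enzyme and -100% = no enzyme or full thiadiazolimine inhibition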). The procedure, abridged: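 Human PKM2 activity is measured as ATP generation, detected by luciferase-coupled luminescence. The enzyme (0.1 nM) acts on 0.5 mM PEP and 0.1 mM ADP for 1 h at ambient temperature; data are normalized to uninhibited and full-inhibition wells.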

For experiment [15], the target named is Alpha-galactosidase A (Homo sapiens) (UniProt P06280). Description: Counterscreen for Glucocerebrosidase Inhibitors: qHTS Assay for Human alpha-Galactosidase at pH 4.5 (AID 992). Note: 0% is about no effect. The gist of the method:
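Quantitative HTS: compounds tested from 0.7 nM up to 77 uM against 2 nM enzyme with 80 uM 4-MU alpha-D-galactopyranoside. The 20 min room-temperature reaction is stopped with 1M NaOH/1M glycine, pH 10.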
Background: Counterscreens check selectivity or assay interference.

Experiment [16] has as its target alpha-glucosidase (Oryza sativa, rice) (UniProt Q653V4). Description: Counterscreen for Glucocerebrosidase Inhibitors: qHTS Assay for Rice alpha-Glucosidase at pH 5.0 (AID 997).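 For activity change, negative = inhibition: 0% = full activity with enzyme and -100% = basal without enzyme.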 Note: potency is the fitted concentration of half-maximal effect. The procedure, abridged: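 Rice alpha-glucosidase (4 nM final) with 400 uM 4-methylumbelliferyl-alpha-D-glucopyranoside in citrate buffer pH 5.0, 20 min at room temperature, stopped at pH 10; fluorescence 365/440 nm, compounds 0.7 nM–77 uM, AC50 from Hill fits.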

Experiment [17] can be described thus: qHTS Assay for Identification of Small Molecule Antagonists for NFkB Signaling Pathway (AID 895; active = well fitted inhibition curve with a large enough effect in the signal ratio, with a control signal flat, not every such curve was filed as active; the % refers to the signal ratio; note: % is set by controls: 0 for no effect and ±100 for the full control effect). The gist of the method: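 ME-180 NFkB-bla cells (beta-lactamase under NFkB response element), plated overnight, treated with compound then 10 pM TNF alpha (about EC50) for 5 hrs at 37 C. LiveBLAzer FRET read at 460/530 nm emission, 405 nm excitation.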
Experiment [18] has as its target Cytochrome P450 2C9 (Homo sapiens) (UniProt P11712). Description: qHTS Assay for Inhibitors and Substrates of Cytochrome P450 2C9 (AID 883). Note: % is set by controls: 0 for no effect and ±100 for the full control effect; nearly all actives have a fitted effect of over 60% in size. The procedure, abridged:
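Signal: luciferase luminescence reporting luciferin produced by CYP2C9. Conditions: 10nM enzyme, Luciferin-H 100uM at KM, 25mM KPO4, 37C, 60 min NADPH-driven reaction. Reference: 57uM sulphaphenazole as 100% inhibition.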

The target in experiment [19] is Cytochrome P450 2D6 (Homo sapiens) (UniProt P10635). Description: qHTS Assay for Inhibitors and Substrates of Cytochrome P450 2D6 (AID 891).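 Note: luciferin methyl ether substrate demethylated by CYP2D6 with NADPH regeneration; % is set by controls: 0 for no effect and ±100 for the full control effect; nearly all actives have a fitted effect of over 60% in size.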 The procedure, abridged: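 Human CYP2D6 (5 nM) with 30 uM Luciferin-ME EGE (at Km) in 100 mM KPO4, compound preincubated 10 min, then NADPH regeneration system for 60 min at room temperature. Luciferin read by luminescence; normalized to 1.43 uM quinidine.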

Experiment [20] concerns the target Cytochrome P450 2C19 (Homo sapiens) (UniProt P33261). Description: qHTS Assay for Inhibitors and Substrates of Cytochrome P450 2C19 (AID 899). Note: % is set by controls: 0 for no effect and ±100 for the full control effect; nearly all actives have a fitted effect of over 60% in size. The procedure, abridged:
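Signal comes from luciferase acting on luciferin released by CYP2C19-mediated hydroxylation of Luciferin-H EGE, 10uM (KM). Assay mix: 5nM enzyme, 50mM KPO4; 60 min at 37C with NADPH regeneration. Data normalized against 57uM ketoconazole.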

Values without a mark were called inactive. Inconclusive results are not listed. Active and inactive are the calls of the source. Unless noted, calls come from the whole dose curve; as a rule, active = well fitted curve in the direction sought with a large enough effect; inconclusive = small, poorly fitted or top-dose-only effect, or another doubt; inactive = no such curve, though single readings can be large; an effect the other way counts as inactive or inconclusive.

Pyruvate kinase PKM (Homo sapiens), sequence (P14618 whole entry, looked up): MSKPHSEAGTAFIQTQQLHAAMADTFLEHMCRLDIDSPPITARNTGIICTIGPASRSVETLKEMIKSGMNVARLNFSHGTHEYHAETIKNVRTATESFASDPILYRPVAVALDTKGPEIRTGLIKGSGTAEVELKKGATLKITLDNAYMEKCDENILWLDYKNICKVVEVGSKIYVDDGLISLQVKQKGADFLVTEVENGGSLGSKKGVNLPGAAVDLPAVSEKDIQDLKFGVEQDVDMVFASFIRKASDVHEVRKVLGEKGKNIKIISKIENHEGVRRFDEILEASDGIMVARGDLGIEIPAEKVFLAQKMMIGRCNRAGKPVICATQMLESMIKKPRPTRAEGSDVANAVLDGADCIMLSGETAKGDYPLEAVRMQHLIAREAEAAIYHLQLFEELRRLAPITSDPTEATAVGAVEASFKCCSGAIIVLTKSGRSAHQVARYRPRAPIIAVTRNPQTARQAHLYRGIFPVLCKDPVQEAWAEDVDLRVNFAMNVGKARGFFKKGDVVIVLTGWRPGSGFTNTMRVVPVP
Pyruvate kinase (Leishmania mexicana), sequence (Q27686 2-499 E452W): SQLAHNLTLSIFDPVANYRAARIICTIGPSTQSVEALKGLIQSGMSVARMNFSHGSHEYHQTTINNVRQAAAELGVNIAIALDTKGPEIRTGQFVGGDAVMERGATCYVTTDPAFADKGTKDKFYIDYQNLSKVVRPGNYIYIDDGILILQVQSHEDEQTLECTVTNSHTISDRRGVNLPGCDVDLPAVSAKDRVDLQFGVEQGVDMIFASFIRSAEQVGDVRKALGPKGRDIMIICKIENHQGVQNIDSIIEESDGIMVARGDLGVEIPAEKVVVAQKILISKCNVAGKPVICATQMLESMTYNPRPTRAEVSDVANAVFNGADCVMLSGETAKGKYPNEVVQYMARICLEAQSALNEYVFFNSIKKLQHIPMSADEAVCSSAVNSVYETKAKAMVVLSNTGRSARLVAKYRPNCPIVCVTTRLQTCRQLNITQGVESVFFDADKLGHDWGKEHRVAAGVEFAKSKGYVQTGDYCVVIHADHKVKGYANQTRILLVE
Cytochrome P450 1A2 (Homo sapiens), sequence (P05177 whole entry, looked up): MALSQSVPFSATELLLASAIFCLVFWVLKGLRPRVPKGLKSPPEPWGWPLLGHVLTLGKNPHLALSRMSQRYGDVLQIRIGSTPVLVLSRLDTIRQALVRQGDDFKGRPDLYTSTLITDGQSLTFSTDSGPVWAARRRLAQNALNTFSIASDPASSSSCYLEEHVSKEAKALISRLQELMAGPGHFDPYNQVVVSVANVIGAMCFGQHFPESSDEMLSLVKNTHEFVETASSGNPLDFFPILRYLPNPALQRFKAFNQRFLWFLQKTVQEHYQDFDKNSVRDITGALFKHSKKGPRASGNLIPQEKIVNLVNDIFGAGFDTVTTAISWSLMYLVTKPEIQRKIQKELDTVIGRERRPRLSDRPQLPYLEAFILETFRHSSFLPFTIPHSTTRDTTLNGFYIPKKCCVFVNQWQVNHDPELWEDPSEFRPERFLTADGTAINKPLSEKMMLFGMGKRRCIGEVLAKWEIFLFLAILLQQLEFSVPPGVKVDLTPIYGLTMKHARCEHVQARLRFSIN
3',5'-cyclic-AMP phosphodiesterase 4B (Homo sapiens), sequence (Q07343 whole entry, looked up): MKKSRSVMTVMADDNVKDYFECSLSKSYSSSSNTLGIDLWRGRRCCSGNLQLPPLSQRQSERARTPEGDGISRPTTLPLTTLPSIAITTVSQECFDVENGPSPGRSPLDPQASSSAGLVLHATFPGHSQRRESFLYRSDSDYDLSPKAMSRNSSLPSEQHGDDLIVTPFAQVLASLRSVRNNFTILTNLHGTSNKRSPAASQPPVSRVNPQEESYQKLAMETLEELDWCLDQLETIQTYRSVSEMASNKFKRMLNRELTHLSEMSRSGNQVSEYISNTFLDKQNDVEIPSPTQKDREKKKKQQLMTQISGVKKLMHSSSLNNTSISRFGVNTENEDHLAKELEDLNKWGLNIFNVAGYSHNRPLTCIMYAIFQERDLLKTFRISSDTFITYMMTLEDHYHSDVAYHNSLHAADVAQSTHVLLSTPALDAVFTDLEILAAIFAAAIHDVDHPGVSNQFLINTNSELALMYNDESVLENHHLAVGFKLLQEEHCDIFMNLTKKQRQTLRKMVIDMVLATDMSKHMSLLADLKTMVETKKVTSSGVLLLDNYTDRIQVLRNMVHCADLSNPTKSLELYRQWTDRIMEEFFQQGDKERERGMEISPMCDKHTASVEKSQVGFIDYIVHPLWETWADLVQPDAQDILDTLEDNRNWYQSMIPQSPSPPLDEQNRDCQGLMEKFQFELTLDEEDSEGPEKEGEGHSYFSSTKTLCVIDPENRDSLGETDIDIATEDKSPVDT
Alpha-galactosidase A (Homo sapiens), sequence (P06280 whole entry, looked up): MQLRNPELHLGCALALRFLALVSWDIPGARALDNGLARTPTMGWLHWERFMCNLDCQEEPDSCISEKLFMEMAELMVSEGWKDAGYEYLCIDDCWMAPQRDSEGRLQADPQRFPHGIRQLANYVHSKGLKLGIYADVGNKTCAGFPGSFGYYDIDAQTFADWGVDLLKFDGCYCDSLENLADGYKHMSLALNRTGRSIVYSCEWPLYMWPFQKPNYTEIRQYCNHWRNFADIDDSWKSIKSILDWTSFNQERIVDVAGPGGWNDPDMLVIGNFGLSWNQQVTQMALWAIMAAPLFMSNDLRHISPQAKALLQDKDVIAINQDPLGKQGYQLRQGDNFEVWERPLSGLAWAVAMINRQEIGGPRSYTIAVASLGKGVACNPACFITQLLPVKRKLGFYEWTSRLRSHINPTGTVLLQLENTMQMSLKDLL
Guanine nucleotide-binding protein G(i) subunit alpha-1 (Homo sapiens), sequence (P63096 whole entry, looked up): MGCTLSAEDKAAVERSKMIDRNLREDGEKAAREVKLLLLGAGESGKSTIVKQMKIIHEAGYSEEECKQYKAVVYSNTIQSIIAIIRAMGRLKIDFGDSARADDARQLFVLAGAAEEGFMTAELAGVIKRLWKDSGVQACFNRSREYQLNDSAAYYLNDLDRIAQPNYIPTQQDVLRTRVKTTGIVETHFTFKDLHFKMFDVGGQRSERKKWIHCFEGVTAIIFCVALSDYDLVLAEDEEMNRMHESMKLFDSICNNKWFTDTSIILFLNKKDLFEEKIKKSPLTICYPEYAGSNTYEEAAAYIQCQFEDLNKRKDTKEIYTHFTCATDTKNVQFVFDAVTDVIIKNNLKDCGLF
Cytochrome P450 2C19 (Homo sapiens), sequence (P33261 whole entry, looked up): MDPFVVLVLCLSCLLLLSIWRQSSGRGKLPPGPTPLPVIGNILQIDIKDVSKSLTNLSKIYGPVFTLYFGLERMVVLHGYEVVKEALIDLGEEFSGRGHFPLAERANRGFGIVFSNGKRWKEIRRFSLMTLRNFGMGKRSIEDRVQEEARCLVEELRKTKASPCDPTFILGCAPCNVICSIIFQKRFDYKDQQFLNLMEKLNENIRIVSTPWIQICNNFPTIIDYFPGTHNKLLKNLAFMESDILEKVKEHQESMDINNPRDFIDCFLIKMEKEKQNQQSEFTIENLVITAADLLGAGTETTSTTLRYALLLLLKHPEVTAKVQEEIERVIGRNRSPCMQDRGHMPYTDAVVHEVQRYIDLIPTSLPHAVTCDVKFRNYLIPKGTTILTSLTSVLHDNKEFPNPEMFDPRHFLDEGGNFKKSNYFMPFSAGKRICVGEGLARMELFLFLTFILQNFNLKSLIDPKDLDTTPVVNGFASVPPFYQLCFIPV

Consider `NC(N)=N[C@H](CCC(=O)O)C(=O)O`, for which the activity change, negative = inhibition is -11% [at 38 µM] in experiment [1] and -4.2% [at 38 µM] in experiment [3]. For the same molecule, the Potency result in [2], in experiment [7], in experiment [8], in [10], in experiment [12] and in [16] was “inactive” in each case. In addition, the activity, negative = inhibition in experiment [4] was 0.861% [at 38 µM]. The Potency in experiment [5] and in experiment [6] was more than 46 µM throughout. In addition, the molecule was classed as inactive in experiment [9], in experiment [11], in [13], in experiment [14] and in experiment [15].
`COc1cc([C@@H](O)CO)ccc1OS(=O)(=O)O`: the activity change, negative = inhibition in experiment [1] is 6.76% [at 38 µM]; in [3] it was 4.87% [at 38 µM]. The Potency entry in experiment [2], in experiment [7], in experiment [8] and in experiment [16] was “inactive” in each case. Moreover, the activity, negative = inhibition in experiment [4] was 7.18% [at 38 µM]. Moreover, the Potency in experiment [5] and in experiment [6] was more than 46 µM in each case. For the same molecule, the result in [9], in experiment [11], in [13], in experiment [14] and in experiment [15] was inactive.
As to `OC[C@@H]1NC[C@@H](O)[C@@H](O)[C@H]1O`, the activity change, negative = inhibition in [1] was 0.931% [at 38 µM]; in experiment [3], 1.96% [at 38 µM]. Moreover, the Potency result in experiment [2], in experiment [7], in experiment [8], in [17] and in experiment [12] was “inactive” each time. The activity, negative = inhibition in [4] is -28.2% [at 38 µM]. The Potency in experiment [5] is more than 46 µM; in experiment [6], more than 46 µM; in experiment [16], 0.0794 µM (active). The outcome in [9], in [11], in [13], in experiment [14] and in [15] was inactive.
As for `CN1CC[C@@]2(CCN3CCc4c(oc5ccccc45)[C@@H]3C2)N(C)C1=O`, the activity change, negative = inhibition in experiment [1] is 18% [at 38 µM]; in experiment [3] it was -21.7% [at 38 µM]. Besides, the Potency result in experiment [2], in [7], in [8], in experiment [17] and in [16] was “inactive” in each case. Also, in experiment [4], the activity, negative = inhibition was -5.91% [at 38 µM]. Moreover, the Potency in [5] and in experiment [6] was more than 46 µM in each case. Besides, the molecule was classed as inactive in experiment [9], in [13], in experiment [14] and in [15].
For `N[C@H](Cc1ccc(O)c(I)c1)C(=O)O`, the figures for the activity change, negative = inhibition in [1] and in experiment [3] were 6.16% [at 38 µM] and 8.86% [at 38 µM], respectively. The Potency result in experiment [2], in experiment [7], in [8], in [18], in experiment [19] and in [20] was “inactive” throughout. In experiment [4], the activity, negative = inhibition was -3.36% [at 38 µM]. For the same molecule, the Potency in [5] and in experiment [6] was more than 46 µM in each case.

The record behind these values is PubChem BioAssay (NCATS).
